# Source: article PMC5540273 (PLoS ONE, 2017)
# Several values for one entry are separate records, joined by “and”; a condition that tells them apart may be missing. Equal entries are not always repeated. Where two headings read alike, the source gives them in different places.
# How the values were obtained:
# INSRR = conditions: concentration: 1 μM, replicates: in singlicate, n = 1
# INSR = conditions: concentration: 1 μM, replicates: in singlicate, n = 1
# IRAK1 = conditions: concentration: 1 μM, replicates: in singlicate, n = 1
# IRAK3 = conditions: concentration: 1 μM, replicates: in singlicate; n = 1
# IRAK4 = conditions: concentration: 1 μM, replicates: in singlicate, n = 1
# ITK = conditions: concentration: 1 μM, replicates: in singlicate, n = 1
# [1] = tested on: JAK1(JH1domain-catalytic); conditions: concentration: 1 μM, replicates: in singlicate, n = 1
# [2] = tested on: JAK1(JH2domain-pseudokinase); conditions: concentration: 1 μM, replicates: in singlicate, n = 1
# [3] = tested on: JAK2(JH1domain-catalytic); conditions: concentration: 1 μM, replicates: in singlicate, n = 1
# [4] = tested on: JAK3(JH1domain-catalytic); conditions: concentration: 1 μM, replicates: in singlicate; n = 1
# JNK1 = tested on: T1, JNK1; conditions: concentration: 1 μM, replicates: in singlicate, n = 1
# T1 construct: gene MAPK8
# JNK2 = tested on: T2, JNK2; conditions: concentration: 1 μM, replicates: in singlicate, n = 1
# T2 construct: gene MAPK9
# JNK3 = tested on: T3, JNK3; conditions: concentration: 1 μM, replicates: in singlicate, n = 1
# T3 construct: gene MAPK10
# KIT-autoinhibited = conditions: concentration: 1 μM, replicates: in singlicate, n = 1
# KIT = conditions: concentration: 1 μM, replicates: in singlicate, n = 1
# LATS1 = conditions: concentration: 1 μM, replicates: in singlicate, n = 1
# LATS2 = conditions: concentration: 1 μM, replicates: in singlicate, n = 1
# LCK = conditions: concentration: 1 μM, replicates: in singlicate, n = 1
# LIMK1 = conditions: concentration: 1 μM, replicates: in singlicate; n = 1
# LIMK2 = conditions: concentration: 1 μM, replicates: in singlicate, n = 1
# 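Further: KINOMEscan kinase panel screen.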
structure (smiles),measurement,setting,value
OCCOCCn1ccc2ncnc(Nc3ccc(Oc4cccc(Cl)c4)c(Cl)c3)c21,%Inh,INSRR,0%
same,%Inh,INSR,0%
same,%Inh,IRAK1,0%
same,%Inh,IRAK3,0%
same,%Inh,IRAK4,0%
same,%Inh,ITK,0%
same,%Inh,[1],0%
same,%Inh,[2],38%
same,%Inh,[3],0%
same,%Inh,[4],0%
same,%Inh,JNK1,0%
same,%Inh,JNK2,0%
same,%Inh,JNK3,0%
same,%Inh,KIT-autoinhibited,0%
same,%Inh,KIT,0%
same,%Inh,LATS1,0%
same,%Inh,LATS2,0%
same,%Inh,LCK,41%
same,%Inh,LIMK1,0%
same,%Inh,LIMK2,0%
COc1ccc(Nc2nccc(N3CCC(NC(=O)Nc4ccc5c(c4)OCO5)C3)n2)cc1 (centres unmarked) [GSK1379745],%Inh,INSRR,0%
same,%Inh,INSR,0%
same,%Inh,IRAK1,11%
same,%Inh,IRAK3,11%
same,%Inh,IRAK4,6%
same,%Inh,ITK,6%
same,%Inh,[1],0%
same,%Inh,[2],0%
same,%Inh,[3],19%
same,%Inh,[4],0%
same,%Inh,JNK1,18%
same,%Inh,JNK2,20%
same,%Inh,JNK3,20%
same,%Inh,KIT-autoinhibited,0%
same,%Inh,KIT,48%
same,%Inh,LATS1,0%
same,%Inh,LATS2,0%
same,%Inh,LCK,24%
same,%Inh,LIMK1,0%
same,%Inh,LIMK2,26%
CSc1nn2c(=O)cc(N3CCOCC3)nc2n1Cc1cccc(Cl)c1Cl [GSK2347225],%Inh,INSRR,0%
same,%Inh,INSR,17%
same,%Inh,IRAK1,0%
same,%Inh,IRAK3,0%
same,%Inh,IRAK4,0%
same,%Inh,ITK,13%
same,%Inh,[1],24%
same,%Inh,[2],0%
same,%Inh,[3],18%
same,%Inh,[4],0%
same,%Inh,JNK1,11%
same,%Inh,JNK2,26%
same,%Inh,JNK3,10%
same,%Inh,KIT-autoinhibited,0%
same,%Inh,KIT,23%
same,%Inh,LATS1,9%
same,%Inh,LATS2,9%
same,%Inh,LCK,31%
same,%Inh,LIMK1,11%
same,%Inh,LIMK2,19%
Clc1cccc(-c2nc(Nc3ccncc3)c3ccccc3n2)c1 [GW873004],%Inh,INSRR,4%
same,%Inh,INSR,0%
same,%Inh,IRAK1,7%
same,%Inh,IRAK3,9%
same,%Inh,IRAK4,0%
same,%Inh,ITK,21%
same,%Inh,[1],0%
same,%Inh,[2],16%
same,%Inh,[3],0%
same,%Inh,[4],13%
same,%Inh,JNK1,0%
same,%Inh,JNK2,0%
same,%Inh,JNK3,0%
same,%Inh,KIT-autoinhibited,1%
same,%Inh,KIT,10%
same,%Inh,LATS1,14%
same,%Inh,LATS2,0%
same,%Inh,LCK,31%
same,%Inh,LIMK1,54%
same,%Inh,LIMK2,12%
Clc1ccc(-c2cc(-c3c[nH]nc3-c3ccccn3)ccn2)cc1 [GW681251],%Inh,INSRR,0%
same,%Inh,INSR,0%
same,%Inh,IRAK1,43%
same,%Inh,IRAK3,0%
same,%Inh,IRAK4,8%
same,%Inh,ITK,16%
same,%Inh,[1],0%
same,%Inh,[2],0%
same,%Inh,[3],2%
same,%Inh,[4],0%
same,%Inh,JNK1,35%
same,%Inh,JNK2,30%
same,%Inh,JNK3,33%
same,%Inh,KIT-autoinhibited,0%
same,%Inh,KIT,54%
same,%Inh,LATS1,0%
same,%Inh,LATS2,0%
same,%Inh,LCK,13%
same,%Inh,LIMK1,0%
same,%Inh,LIMK2,0%
O=C(Nc1ccccc1)Nc1ccc(Oc2ccc3nccn3n2)cc1,%Inh,INSRR,1%
same,%Inh,INSR,0%
same,%Inh,IRAK1,0%
same,%Inh,IRAK3,0%
same,%Inh,IRAK4,0%
same,%Inh,ITK,20%
same,%Inh,[1],28%
same,%Inh,[2],2%
same,%Inh,[3],8%
same,%Inh,[4],0%
same,%Inh,JNK1,0%
same,%Inh,JNK2,0%
same,%Inh,JNK3,0%
same,%Inh,KIT-autoinhibited,28%
same,%Inh,KIT,95.8%
same,%Inh,LATS1,0%
same,%Inh,LATS2,0%
same,%Inh,LCK,21%
same,%Inh,LIMK1,10%
same,%Inh,LIMK2,14%
Cl.Cl.c1ccc(-c2cc3ccncc3cc2OC2CCNCC2)cc1 [GSK1122999],%Inh,INSRR,0%
same,%Inh,INSR,0%
same,%Inh,IRAK1,56%
same,%Inh,IRAK3,24%
same,%Inh,IRAK4,1%
same,%Inh,ITK,11%
same,%Inh,[1],22%
same,%Inh,[2],0%
same,%Inh,[3],8%
same,%Inh,[4],0%
same,%Inh,JNK1,14%
same,%Inh,JNK2,15%
same,%Inh,JNK3,0%
same,%Inh,KIT-autoinhibited,0%
same,%Inh,KIT,18%
same,%Inh,LATS1,33%
same,%Inh,LATS2,50%
same,%Inh,LCK,38%
same,%Inh,LIMK1,18%
same,%Inh,LIMK2,34%
COc1ccc(Nc2nccc(N3CCC(NC(=O)c4cccc(NC(C)=O)c4)C3)n2)cc1 (centres unmarked) [GSK1379732],%Inh,INSRR,0%
same,%Inh,INSR,0%
same,%Inh,IRAK1,24%
same,%Inh,IRAK3,0%
same,%Inh,IRAK4,0%
same,%Inh,ITK,0%
same,%Inh,[1],15%
same,%Inh,[2],0%
same,%Inh,[3],22%
same,%Inh,[4],0%
same,%Inh,JNK1,16%
same,%Inh,JNK2,23%
same,%Inh,JNK3,26%
same,%Inh,KIT-autoinhibited,0%
same,%Inh,KIT,7%
same,%Inh,LATS1,0%
same,%Inh,LATS2,9%
same,%Inh,LCK,9%
same,%Inh,LIMK1,0%
same,%Inh,LIMK2,0%
COc1ccc(-c2nc3n(c2-c2ccncc2)CCC3)cc1 [SKF-104493],%Inh,INSRR; 1 µM,1% and 0%
same,%Inh,INSR; 1 µM,5% and 0%
same,%Inh,IRAK1; 1 µM,12% and 0%
same,%Inh,IRAK3,0%
same,%Inh,IRAK4; 1 µM,0% and 2%
same,%Inh,ITK; 1 µM,0% and 1%
same,%Inh,[1]; 1 µM,0% and 9%
same,%Inh,[2]; 1 µM,43% and 41%
same,%Inh,[3]; 1 µM,11% and 0%
same,%Inh,[4],0%
same,%Inh,JNK1; 1 µM,46% and 22%
same,%Inh,JNK2; 1 µM,37% and 50%
same,%Inh,JNK3; 1 µM,47% and 65%
same,%Inh,KIT-autoinhibited; 1 µM,0% and 19%
same,%Inh,KIT; 1 µM,0% and 25%
same,%Inh,LATS1; 1 µM,0% and 19%
same,%Inh,LATS2; 1 µM,16% and 12%
same,%Inh,LCK; 1 µM,26% and 23%
same,%Inh,LIMK1,0%
same,%Inh,LIMK2; 1 µM,0% and 3%
Fc1cccc(COc2ccc(Nc3ncnc4cc[nH]c34)cc2Cl)c1,%Inh,INSRR,0%
same,%Inh,INSR,0%
same,%Inh,IRAK1,6%
same,%Inh,IRAK3,0%
same,%Inh,IRAK4,4%
same,%Inh,ITK,13%
same,%Inh,[1],0%
same,%Inh,[2],36%
same,%Inh,[3],19%
same,%Inh,[4],0%
same,%Inh,JNK1,33%
same,%Inh,JNK2,17%
same,%Inh,JNK3,46%
same,%Inh,KIT-autoinhibited,6%
same,%Inh,KIT,24%
same,%Inh,LATS1,26%
same,%Inh,LATS2,25%
same,%Inh,LCK,25%
same,%Inh,LIMK1,22%
same,%Inh,LIMK2,17%
